# According to PubChem BioAssay AID652154 (Broad Institute, 2013):
# The whole screen tested about 360,000 compounds, of which about 4,200 (1.2%) were called active.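 Rule for the calls: active = mean replicate inhibition at least 60% with every replicate also reaching 60%; inconclusive = only one of the two criteria is met; inactive = mean below 60% and not all replicates reaching 60%.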 The list comes from a sample in which actives are over-represented; it also holds similar structures and randomly drawn compounds.
# Assay: inhibitors of PAX8-driven TPO luciferase reporter, primary screen, RMG-I cells, single concentration (AID 652154);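 note: luciferase light reporting Pax8 driven TPO promoter activity; plate controls were median of neutral control wells for no effect and mitoxantrone controls for full effect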
# Details: SteadyGlo, 24 h, at 12.6 µM, stronger effect = higher value
row,Structure (SMILES),inhibition
1,C[C@@H]1CCCCO[C@@H](CN(C)C(=O)C2CCCCC2)[C@H](C)CN([C@H](C)CO)C(=O)c2cc(NC(=O)Cc3ccccc3)ccc2O1,-7.3% (inactive)
2,O=S(=O)(c1ccc(F)cc1)N1CCCCN2[C@H](C1)[C@H](c1ccc(C3=CCCCC3)cc1)[C@@H]2CO,16.3% (inactive)
3,C[C@H]1CCCCO[C@@H](CN(C)Cc2ccncc2)[C@@H](C)CN([C@@H](C)CO)C(=O)c2cc(NC(=O)Nc3ccc(F)cc3)ccc2O1,-6.76% (inactive)
4,COc1ccc(NC(=O)Nc2ccc3c(c2)C(=O)N([C@@H](C)CO)C[C@H](C)[C@H](CN(C)CC2CCCCC2)O3)cc1,-0.963% (inactive)
5,Cc1ccc(-c2nc3ccc(Br)cn3c2Cc2ccccc2C(F)(F)F)cc1,-163% (inactive)
6,CCOc1ccc(/C=C/C(=O)N(CC)CC(=O)NCc2cccs2)cc1OC,10.8% (inactive)
7,C[C@@H]1CN([C@H](C)CO)C(=O)c2cc(NC(=O)Nc3ccccc3)ccc2O[C@@H](C)CCCCO[C@H]1CN(C)Cc1ccc(C(F)(F)F)cc1,77.3% (active)
8,C[C@@H]1CCCCO[C@H](CN(C)CC2CCCCC2)[C@H](C)CN([C@H](C)CO)C(=O)c2cc(NC(=O)Nc3ccc(F)cc3)ccc2O1,69.8% (active)
9,CN(Cc1ccc(F)cc1)C(=O)CN1C(=O)c2ccccc2S1(=O)=O,-2.85% (inactive)
10,CCC(=O)N(C)C[C@H]1[C@H](c2ccc(C3=CCCCC3)cc2)[C@@H](CO)N1C(C)=O,-0.343% (inactive)
11,COc1ccc(NC(=O)Nc2ccc3c(c2)C(=O)N([C@H](C)CO)C[C@@H](C)[C@H](CN(C)Cc2ccc(Cl)c(Cl)c2)OCCCC[C@@H](C)O3)cc1,57.5% (inactive)
12,CS(=O)(=O)N(Cc1ccc(Cl)cc1)c1ccc(C(=O)NCCSCc2ccco2)cc1,61.6% (active)
13,COc1ccc(-c2ccc(C3[C@@H]4CN(S(=O)(=O)c5cn(C)cn5)C[C@H]3N4)cc2)cc1 (stereo partly specified),-15.4% (inactive)
14,CC(C)NC(=O)Nc1ccc2c(c1)C(=O)N([C@@H](C)CO)C[C@@H](C)[C@H](CN(C)Cc1ccc(Cl)c(Cl)c1)OCCCC[C@H](C)O2,38% (inactive)
15,CO[C@H]1O[C@H](CO)[C@@H](OC(=O)Nc2ccccc2)[C@H](OC(=O)Nc2ccc3c(c2)OCO3)[C@H]1OC(=O)Nc1ccc2c(c1)OCO2,16.9% (inactive)
16,CO[C@H]1CN(C)C(=O)c2ccc(NC(=O)Nc3c(C)noc3C)cc2OC[C@@H](C)NC[C@H]1C,-5.2% (inactive)
17,C[C@H](CO)N1C[C@H](C)[C@@H](CN(C)C(=O)Nc2ccc3c(c2)OCO3)OCCCC[C@H](C)Oc2ccc(NC(=O)Nc3ccc4c(c3)OCO4)cc2C1=O,12% (inactive)
18,CCC(=O)Nc1ccc(Nc2nc(Cl)nc(Nc3ccc(NC(=O)CC)cc3)n2)cc1,1.45% (inactive)
19,CC(=O)Nc1ccc2c(c1)C(=O)N(C)[C@@H]1CC[C@H](CC(=O)NCc3ccccc3)O[C@H]1CO2,-2.89% (inactive)
20,Cc1cccc(-c2ccc([C@@H]3[C@H]4CN(C(=O)c5ccccc5)CC(=O)N4[C@H]3CO)cc2)c1,23.1% (inactive)
21,CC(=O)NC[C@H]1[C@H](c2ccc(C3=CCCCC3)cc2)[C@@H](CO)N1C(=O)NC(C)C,-0.865% (inactive)

row,Structure (SMILES),inhibition
1,CCCN1[C@H](C(=O)N2CCOCC2)[C@@H](CO)[C@@H]2Cn3c(ccc(/C=C/c4ccccc4)c3=O)[C@@H]21,78.4% (active)
2,COc1ccc(NC(=O)N(C)C[C@H]2Oc3ccc(NS(=O)(=O)c4ccc(C)cc4)cc3C(=O)N([C@@H](C)CO)C[C@H]2C)cc1,2.38% (inactive)
3,Cc1cccc(-n2ncc(Cl)c(Cl)c2=O)c1,99.9% (active)
4,CCCN(C)C[C@H]1Oc2cc(C#CCC3CCCC3)ccc2S(=O)(=O)N([C@@H](C)CO)C[C@@H]1C,2% (inactive)
5,CCS(=O)(=O)Nc1ccc2c(c1)C(=O)N(C)[C@H]1CC[C@H](CC(=O)N[C@@H]3CCN(Cc4ccccc4)C3)O[C@H]1CO2,-7.99% (inactive)
6,CC(C)NC(=O)N(C)C[C@@H]1Oc2ccc(N(C)C)cc2CC(=O)N([C@H](C)CO)C[C@@H]1C,-4.65% (inactive)
7,COc1ccc(NC(=O)Nc2ccc3c(c2)C(=O)N([C@@H](C)CO)C[C@H](C)[C@@H](CN(C)C(=O)NC2CCCCC2)O3)cc1,-4.33% (inactive)
8,O=C(CCc1ccc(O)cc1)NN=Cc1cc(Br)ccc1O,5.02% (inactive)
9,C[C@@H]1CN([C@@H](C)CO)C(=O)c2cc(NC(=O)CCCN(C)C)ccc2O[C@H]1CN(C)Cc1ccccc1,-7.53% (inactive)
10,O=C1/C(=C\c2ccc([N+](=O)[O-])cc2)CS(=O)(=O)C/C1=C/c1ccc([N+](=O)[O-])cc1,122% (active)
11,C[C@H]1CN([C@@H](C)CO)C(=O)c2c(c3ccccc3n2C)-c2ccccc2CO[C@@H]1CN(C)Cc1ccc2c(c1)OCCN2C,-18% (inactive)
12,COc1cccc(-c2cnc3c(c2)C(=O)N([C@H](C)CO)C[C@H](C)[C@@H](CN(C)Cc2ccc(C(=O)O)cc2)O3)c1,9.85% (inactive)
13,OC[C@@H]1[C@@H](c2ccc(-c3ccccc3F)cc2)[C@@H]2CN(Cc3cncnc3)CCCCN12,4.63% (inactive)
14,C[C@@H]1CCCCO[C@@H](CN(C)CC2CC2)[C@H](C)CN([C@H](C)CO)C(=O)c2cc(NS(=O)(=O)c3ccccc3)ccc2O1,3.85% (inactive)
15,COc1cc2c(cc1OC)CN(C(=O)c1ccc(S(=O)(=O)N3CCCCCC3)cc1)CC2,11.3% (inactive)
16,CCOC(=O)C1CCN(S(=O)(=O)c2ccc3c(c2)N(C(C)=O)CCO3)CC1,8.01% (inactive)
17,CC(C)NC(=O)Nc1ccc2c(c1)C(=O)N([C@@H](C)CO)C[C@H](C)[C@H](CN(C)C(=O)c1ccccc1)OCCCC[C@@H](C)O2,3.59% (inactive)
18,CCCc1cn(CC[C@@H]2CC[C@@H](NC(=O)C3CC3)[C@H](CO)O2)nn1,-17.8% (inactive)
19,C[C@@H]1CN([C@H](C)CO)C(=O)c2cc(NC(=O)Nc3ccc(C(F)(F)F)cc3)ccc2O[C@@H](C)CCCCO[C@@H]1CN(C)Cc1ccc(C(F)(F)F)cc1,-27.4% (inactive)
20,O=C(c1ccc(F)cc1)N1CC(=O)N2[C@@H](CO)[C@@H](c3ccc(C#Cc4ccc(F)cc4)cc3)[C@@H]2C1,87.7% (active)
21,Cc1cccc(C)c1NC(=O)CCS(=O)(=O)c1cccc2nsnc12,15.3% (inactive)

row,Structure (SMILES),inhibition
1,O=C(Nc1cc(Cl)cc(Cl)c1)N[C@@H]1CC[C@H](CCNS(=O)(=O)c2cccc(F)c2)O[C@H]1CO,13.6% (inactive)
2,COc1ccc(S(=O)(=O)N(C)C[C@H]2OCCCC[C@@H](C)Oc3ccc(NS(=O)(=O)c4ccc(C)cc4)cc3C(=O)N([C@@H](C)CO)C[C@@H]2C)cc1,36.3% (inactive)
3,C[C@@H]1CN([C@H](C)CO)S(=O)(=O)c2ccc(C#CC3CCCC3)cc2O[C@@H]1CN(C)C(=O)Cc1ccncc1,90.6% (active)
4,OC[C@@H]1[C@H](c2ccc(C#CC3CC3)cc2)[C@@H]2CN(CCC(F)(F)F)CCCCN12,-6.92% (inactive)
5,CO[C@H]1O[C@H](CO)[C@@H](OC(=O)Nc2ccccc2-c2ccccc2)[C@H](OC(=O)Nc2ccccc2)[C@H]1OC(=O)Nc1ccccc1,80% (active)
6,COc1ccc(-c2cc(C(=O)N(C)Cc3ccc(OC)c(OC)c3OC)c3ccccc3n2)cc1OC,27.1% (inactive)
7,O=C(C[C@@H]1C=C[C@H](NC(=O)Nc2ccccc2F)[C@@H](CO)O1)NCc1ccccc1,1.09% (inactive)
8,O=C(NS(=O)(=O)c1cccs1)[C@H]1O[C@@H](n2ccc(=O)[nH]c2=O)[C@H](O)[C@@H]1O,-7.69% (inactive)
9,O=C(CCc1c[nH]c2ccccc12)NCCOc1ccccc1,-5.95% (inactive)
10,N#C[C@@H]1N[C@@H](CO)[C@@H]1c1ccc(C#Cc2ccccc2F)cc1,-118% (inactive)
11,CC(OC(=O)/C=C/c1ccccc1)C(=O)NC1CCCCC1C (stereo unspecified),-9.75% (inactive)
12,O=C(NCC1CC1)[C@@H]1[C@@H](CO)[C@@H]2Cn3c(ccc(C4=CCCC4)c3=O)[C@H]1N2CCC(F)(F)F,-4.22% (inactive)
13,C[C@H]1CN([C@@H](C)CO)C(=O)Cc2cc(NS(=O)(=O)c3ccc(F)cc3)ccc2O[C@H]1CN(C)Cc1ccc(C(F)(F)F)cc1,-55.2% (inactive)
14,C[C@H]1CN([C@@H](C)CO)S(=O)(=O)c2ccc(C3=CCCC3)cc2O[C@H]1CN(C)C(=O)Nc1ccc2c(c1)OCO2,19.4% (inactive)
15,NS(=O)(=O)c1ccc(CCNC(=O)CN2C(=O)c3ccccc3S2(=O)=O)cc1,0.854% (inactive)
16,CNC(=O)C1CCN(S(=O)(=O)c2c(C)noc2/C=C/c2cccc(C)c2)CC1,-0.657% (inactive)
17,CCC(=O)c1ccc(OC(=O)/C=C/c2cc(OC)c(OC)c(OC)c2)cc1,-5.71% (inactive)
18,C[C@@H]1CN([C@H](C)CO)C(=O)c2cc(C#CCN(C)C)cnc2O[C@H]1CN(C)C(=O)Cc1ccncc1,-16.9% (inactive)
19,CSc1nnc(NC(=O)c2nc(S(=O)(=O)Cc3ccc(C)cc3)ncc2Cl)s1,54.7% (inactive)
